Source: PubChem BioAssay (Broad Institute)
CFTR F508del cor = correctors of CFTR F508del function in bronchial epithelial cells | CFBE cells, YFP halide quenching; stimulated with forskolin plus potentiator P3; % fluorescence drop versus neutral controls | 350,000 tested, 0.36% active | AID 720511 | activity (quench increase), % at 7.58 µM;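 active means mean added fluorescence quench of at least 8% versus neutral control, with both replicates also reaching 8%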;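 further: cells transiently co-express mutant CFTR-F508del with the halide-sensitive YFP; corrector assay measuring rescue of mutant channel to the surface after 24 h compound exposure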
Vif imaging = inhibitors of HIV Vif. 340,000 tested, 0.35% active. inhibition, % at 7.49 µM. HEK293T cells, Vif self-association by quenched fluorescence, imaging, 24 h; in the data active means inhibition above about 50%, passing the limit was not always enough
FGF22 binding = shifts melting point of recombinant human FGF22; Q9HCT0; recombinant FGF22 thermal shift, SYPRO orange fluorescence; percent of sucrose octasulfate shift, DMSO zero; activity (Tm shift, normalised), % at 9.99 µM; 340,000 tested, 1.5% active;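 active means mean Tm shift, scaled 0 neutral to 100 positive control, at about 1.3% or above, every replicate too, limit read from the data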
Target sequence (Q9HCT0 whole entry, looked up): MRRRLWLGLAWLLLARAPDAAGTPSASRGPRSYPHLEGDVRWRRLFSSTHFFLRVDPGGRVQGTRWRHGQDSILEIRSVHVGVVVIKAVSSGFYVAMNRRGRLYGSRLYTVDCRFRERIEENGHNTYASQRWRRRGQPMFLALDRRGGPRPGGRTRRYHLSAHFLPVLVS
Numbers without * were called inactive; . = not tested or not shown; ! = not confirmed by another sample. Shown are actives, neighbours in structure and some others; about 1.7% of the full set was active somewhere.

SMILES | CFTR F508del cor | Vif imaging | FGF22 binding
O=C(Cc1ccccn1)N1CCCCN2[C@H](CO)[C@H](c3ccc(-c4ccccc4F)cc3)[C@@H]2C1 | -3 | . | 0
C[C@]12CC[C@H](O)CC1=CCC1C2CC[C@@]2(C)C1C[C@@H](O)[C@@H]2O (stereo not given in full) | 5 | 12 | 0
O=C1OC(c2ccc([N+](=O)[O-])cc2)=N/C1=C/N1CC2CC(C1)c1cccc(=O)n1C2 (stereo not given) | 2 | 52* | 0
O=C(Cc1ccccn1)N1CCCCN2[C@H](CO)[C@H](c3ccc(Br)cc3)[C@H]2C1 | -3 | . | -1
Clc1cccc(NC2=NCCS2)c1 | 1 | -1 | 0
O=c1cccc2n1CC1CC2CN(Cc2c(F)cccc2Cl)C1 (stereo not given) | -2 | 5 | 0
CCCOP(=O)(OCCC)C(NC(=O)c1cc(OC)c(OC)c(OC)c1)c1ccccc1 (stereo not given) | -7 | 7 | 0
C=C1N2CCC(CC2)C1(O)c1ccc(C)cc1 (stereo not given) | . | -2 | .
C/C=C/c1ccc(C2[C@@H]3CN(C(=O)C4CCC4)C[C@H]2N3)cc1 (stereo not given in full) | 3 | . | 0
CNC1(c2ccc(F)cc2)CCCCC1 | -3 | 4 | 0
COc1ccc(C#Cc2ccc([C@H]3[C@H]4CN(C(=O)Cc5ccncc5)CCCCN4[C@H]3CO)cc2)cc1 | 5 | . | 1
O=C(Cc1ccccc1)N1CC2(C1)[C@H](c1ccccc1)[C@H](CO)N2Cc1cccc(Cl)c1 | 6 | . | 0
Cn1cc(C(=O)N2CCOCC2)c2ccccc21 | 0 | -3 | .
O=C(Cc1cccnc1)N1CCCCN2[C@H](CO)[C@H](c3ccc(C#CC4CCCC4)cc3)[C@H]2C1 | -3 | . | -1
N#Cc1cccc(-c2ccc([C@@H]3[C@@H](CO)N4CCCCN(C(=O)Cc5ccncc5)C[C@H]34)cc2)c1 | 2 | . | 0
COC(=O)[C@H]1[C@H](CO)[C@H]2Cn3c(ccc(-c4ccc(F)cc4)c3=O)[C@@H]1N2Cc1cccnc1 | . | . | 0
Cc1c(NP(=S)(C(C)(C)C)C(C)(C)C)c(=O)n(-c2ccccc2)n1C | -3 | 0 | 0
CCC1(CC)C(=O)N(C)C(=O)NC1=NC | -1 | -3 | 0
CCCNC(=O)[C@H]1[C@H](CO)[C@H]2Cn3c(cccc3=O)[C@@H]1N2CCC | -2 | . | 0
O=C(Nc1ccc2c(c1)OCO2)c1cn(Cc2ccc(F)cc2)nn1 | . | 53* | .
CCN1[C@@H]2c3ccc(-c4cccc(OC)c4)c(=O)n3C[C@H]1[C@H](CO)[C@H]2C(=O)OC | 0 | . | 0
CCC(COC(=O)c1cc(OC)c(OC)c(OC)c1)(c1ccccc1)N(C)C (stereo not given) | 9.0*! | -3 | 0
Nc1cc(N2CCNCC2)ccc1[N+](=O)[O-] | . | 4 | .
Cc1c(NC(NC(=O)CF)C(Cl)(Cl)Cl)c(=O)n(-c2ccccc2)n1C (stereo not given) | 5 | 3 | 43*
Cc1ccc(OC(=O)N(C)C[C@@H]2OCc3ccccc3-c3c(n(C)c4ccccc34)C(=O)N([C@@H](C)CO)C[C@@H]2C)cc1 | 3 | . | -1
SMILES | CFTR F508del cor | Vif imaging | FGF22 binding
COc1ccc2c3c([nH]c2c1)C(C)=NCC3 | 5 | -4 | 0
COC(=O)C[C@@H]1CC[C@H]2NC[C@H](O)COC[C@@H]2O1 | 4 | . | 0
O=C1CCN(C(=O)Cc2ccccc2[N+](=O)[O-])CC1 | -2 | 8 | 44*
CN1C(=O)NC(=O)C2(CCCC2)C1=O | 10* | 25 | 0
COc1ccc(C#Cc2ccc([C@H]3[C@@H](CO)N4CCCCN(C(=O)Cc5cccnc5)C[C@H]34)cc2)cc1 | -2 | . | 1
Cn1cc(C(=O)NP(=O)(N2CCOCC2)N2CCOCC2)c2ccccc21 | 0 | -12 | 44*
O=C1NC(=O)C(=Cc2ccc(N3CCN(C(=O)c4ccccc4)CC3)c([N+](=O)[O-])c2)C(=O)N1 | . | 8 | 0
C=C1N2CCC(CC2)C1(O)c1ccc(C)c(C)c1 (stereo not given) | . | 51* | .
CC(=O)C1C(N2CC2)CC2C3CC=C4CC(O)CCC4(C)C3CCC21C (stereo not given) | 3 | 11 | 44*
CCCN1[C@@H]2c3ccc(-c4ccc(OC)cc4)c(=O)n3C[C@H]1[C@H](CO)[C@H]2C(=O)OC | 2 | . | 0
COC(=O)[C@@H]1[C@@H](CO)[C@@H]2Cn3c(ccc(C4=CCCCC4)c3=O)[C@H]1N2Cc1ccccc1OC | 0 | . | .
CN1CCc2nc3ccc(F)cc3c(C(N)=O)c2C1 | . | 60* | .
COC(=O)c1ccc(N2CCN(C)CC2)c([N+](=O)[O-])c1 | 0 | 10 | 0
O=[N+]([O-])c1ccccc1CCl | -1 | -3 | 0
Cc1oc(-c2ccc(F)cc2F)nc1CN1C[C@@H]2C[C@@H](C1)c1cccc(=O)n1C2 | -1 | . | 44*
FC(F)(F)c1cccc(NC2=NCCS2)c1 | 0 | -6 | 44*
CC1=NCCc2c1[nH]c1cc(O)ccc21 | 32* | -3 | 0
Cc1cc(C(=O)Nc2ccc3c(c2)OCCO3)nn1C(C)(C)C | . | 8 | 0
OC1(c2ccc(F)cc2)CCNC1 (stereo not given) | . | 82* | .
O=C(NC[C@H]1CC[C@H]2[C@H](CN2Cc2cccnc2)O1)C1CC1 | 3 | . | .
CNc1cc(N2CCNCC2)ccc1[N+](=O)[O-] | -2 | 51* | 0
COc1ccc(C#Cc2ccc([C@H]3[C@@H](CO)N4CCCCN(C(=O)Cc5ccncc5)C[C@H]34)cc2)cc1 | 0 | . | -1
CCOC(=O)[C@@H]1[C@@H]2NC(=S)N[C@@]1(C)Oc1ccccc12 | -1 | . | -1
NC(=O)c1cc(N2CC2)c([N+](=O)[O-])cc1[N+](=O)[O-] | -2 | 78* | 0
COCC(=O)N1[C@@H]2c3ccc(C4=CCCC4)c(=O)n3C[C@H]1[C@H](CO)[C@H]2C(=O)OC | 0 | . | 0
SMILES | CFTR F508del cor | Vif imaging | FGF22 binding
O=C(Cc1ccccn1)N1CCCCN2[C@@H](CO)[C@H](c3ccc(Br)cc3)[C@@H]2C1 | 0 | . | 1
O=C(Cc1cccnc1)N1CCCCN2[C@@H](CO)[C@H](c3ccc(C#CC4CC4)cc3)[C@@H]2C1 | -5 | . | -1
O=C1NC(=O)C(=Cc2cc([N+](=O)[O-])ccc2N2CCCCC2)C(=O)N1 | -1 | 59* | 0
CC[n+]1c(-c2ccccc2)c2cc(N)ccc2c2ccc(N)cc21 | 10* | -12 | -1
O=C(Cc1cccnc1)N1CCCCN2[C@@H](CO)[C@H](c3ccc(C#CC4(O)CCCC4)cc3)[C@@H]2C1 | -2 | . | 0
Nc1c2c(nc3ccccc13)CCN(Cc1ccccc1)C2 | 1 | 3 | 0
O=C1OC(c2ccc(Br)cc2)=N/C1=C\N1CC2CC(C1)c1cccc(=O)n1C2 (stereo not given) | 0 | 3 | 0
O=C(O)[C@H]1[C@H](CO)[C@H]2Cn3c(ccc(-c4cccc(F)c4)c3=O)[C@@H]1N2CCc1ccccc1 | -3 | . | 0
N#Cc1cccc(-c2ccc([C@H]3[C@H](CO)N4CCCCN(C(=O)Cc5ccccc5)C[C@@H]34)cc2)c1 | -4 | . | 0
COc1nc(C)nc(NC(=O)NS(=O)(=O)c2ccccc2Cl)n1 | 14* | -8 | 0
